# Assay results from PubChem BioAssay (Tox21).
# Inconclusive results are not listed. A call without a number means that no potency is given here. Active and inactive are the calls of the source. Calls follow the shape of the dose curve; as a rule, active = well fitted curve in the direction sought with a large enough effect in the repeat runs; inconclusive = weak or mixed curves; inactive = no such curve, though single readings can be large; an effect the other way counts as inactive or inconclusive.
# Test: qHTS RealTime-Glo MT Cell Viability Assay in HEK293 cells - 40 hour (AID 1224874); also: nearly all actives have a fitted effect of over 50% in size
# Conditions: RealTime-Glo luminescence; max response: active compounds read low
# How it was run: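 Kinetic, non-lysing viability readout. Seed HEK293 (600/well) with reagent, incubate 5 h at 37 C/5% CO2, pin 23 nL compound in DMSO, incubate at 37 C, read luminescence at 0, 8, 16, 24, 32, 40 h.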
row,Compound,max response
1,CCC(=O)OC1(c2ccccc2)CCN(C)CC1,-7.76% (inactive)
2,CCCCOC(C)=O,8.22% (inactive)
3,COC1=CC(=O)O[C@@H](/C=C/c2ccccc2)C1,-17.5% (inactive)
4,CCC(C(N)=O)N1CCCC1=O (configuration not stated),6.54% (inactive)
5,CCCN1CCC[C@@H]2Cc3nc(N)ncc3C[C@H]21,3.64% (inactive)
6,CC(C)c1ccc(O)cc1,0.569% (inactive)
7,[P]#[In],0.3% (inactive)
8,CC1N=C(N)OC1c1ccccc1 (configuration not stated),-2.35% (inactive)
9,CCCOc1nn(C(=O)NS(=O)(=O)c2ccccc2C(=O)OC)c(=O)n1C,22.1% (inactive)
10,CCN[C@@H](C)Cc1cccc(C(F)(F)F)c1,2.94% (inactive)
11,CC(C)(C)C(=O)Cl,-0.811% (inactive)
12,CCCOC(=O)Cc1ccc(OCC(=O)N(CC)CC)c(OC)c1,-5.19% (inactive)
13,Cc1ccc2c(c1)C1CN(C)CCC1N2 (configuration not stated),2.17% (inactive)
14,C=CCN1CC[C@]23CCCC[C@H]2[C@H]1Cc1ccc(O)cc13,1.5% (inactive)
15,O=C(Cl)C(Cl)Cl,1.34% (inactive)
16,CCOP(=S)(OCC)Oc1ccc(Cl)cc1Cl,2.64% (inactive)
17,CCC1(c2cccc(O)c2)CCCCN(C)C1 (configuration not stated),3.71% (inactive)
18,CCN[C@@H](C)Cc1ccccc1,-5.07% (inactive)
19,CCOC(=O)C(SP(=S)(OC)OC)c1ccccc1 (configuration not stated),-6.34% (inactive)
20,CC1NCCOC1c1ccccc1 (configuration not stated),4.25% (inactive)
21,CC(C)(N)Cc1ccc(Cl)cc1,6.61% (inactive)
22,Oc1ccc2c3c1O[C@H]1[C@@H](O)C=C[C@H]4[C@@H](C2)NCC[C@@]341,-1.32% (inactive)
23,N[C@@H]1C[C@H]1c1ccccc1,1.46% (inactive)
24,O=P(O)(O)c1ccccc1,9.41% (inactive)
25,CCCCCCC1CCOC1=O (configuration not stated),-0.816% (inactive)
26,O=C(O)C(Br)(Br)Br,-0.0563% (inactive)
27,CCCN1CCC[C@@H]2Cc3[nH]ncc3C[C@H]21,2.6% (inactive)

# Test: A CellTox Green Cytotoxicity Assay to monitor cytotoxicity in HEK293 cells - 24 hour (AID 1224875); also: nearly all actives have a fitted effect of over 45% in size; also: potency is read from the fitted curve at half-maximal effect
# Conditions: CellTox Green fluorescence; series mostly up to 76.8 µM
# How it was run: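 Real-time, in one plate: 600 HEK293 cells/well with dead-cell DNA dye, pinned compound after 5 h, 37 C incubation over 40 h; viable cells give no appreciable fluorescence.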
Compound,Potency,activity change
CCC(=O)OC1(c2ccccc2)CCN(C)CC1,inactive,
CCCCOC(C)=O,inactive,
COC1=CC(=O)O[C@@H](/C=C/c2ccccc2)C1,inactive,
CCC(C(N)=O)N1CCCC1=O (configuration not stated),inactive,
O=C(O)CBr,inactive,
CCCN1CCC[C@@H]2Cc3nc(N)ncc3C[C@H]21,16.9 µM (active),
CC(C)c1ccc(O)cc1,inactive,
[P]#[In],inactive,
CC1N=C(N)OC1c1ccccc1 (configuration not stated),inactive,
CCCOc1nn(C(=O)NS(=O)(=O)c2ccccc2C(=O)OC)c(=O)n1C,inactive,
COC(=O)[C@@H](N)CCCN/C(N)=N/[N+](=O)[O-],inactive,
CCN[C@@H](C)Cc1cccc(C(F)(F)F)c1,inactive,
O=c1[nH]oc2c1CCNC2,inactive,
CC(C)(C)C(=O)Cl,inactive,
CCCOC(=O)Cc1ccc(OCC(=O)N(CC)CC)c(OC)c1,inactive,
Cc1ccc2c(c1)C1CN(C)CCC1N2 (configuration not stated),,"0.918% [at 15.8 µM, active compounds read high] (inactive)"
C=CCN1CC[C@]23CCCC[C@H]2[C@H]1Cc1ccc(O)cc13,inactive,
O=C(Cl)C(Cl)Cl,inactive,

Compound,Potency,activity change
CCOC1Oc2ccc(OS(C)(=O)=O)cc2C1(C)C (configuration not stated),inactive,
Brc1c(Br)c(Br)c(Br)c(Br)c1Br,,"5.24% [at 6.97 µM, active compounds read high] (inactive)"
CCOP(=S)(OCC)Oc1ccc(Cl)cc1Cl,inactive,
CCC1(c2cccc(O)c2)CCCCN(C)C1 (configuration not stated),inactive,
CCN[C@@H](C)Cc1ccccc1,inactive,
CCOC(=O)C(SP(=S)(OC)OC)c1ccccc1 (configuration not stated),inactive,
CC1NCCOC1c1ccccc1 (configuration not stated),inactive,
CC(C)(N)Cc1ccc(Cl)cc1,inactive,
Oc1ccc2c3c1O[C@H]1[C@@H](O)C=C[C@H]4[C@@H](C2)NCC[C@@]341,inactive,
N[C@@H]1C[C@H]1c1ccccc1,inactive,
CCOC(=O)c1ncn2c1CN(C)C(=O)c1c(I)cccc1-2,inactive,
O=P(O)(O)c1ccccc1,inactive,
CCCCCCC1CCOC1=O (configuration not stated),inactive,
Clc1cc2c(cc1Cl)Oc1cc(Cl)c(Cl)cc1O2,,"-30.3% [at 0.29 µM, active compounds read high] (inactive)"
O=C(O)C(Br)(Br)Br,inactive,
CC(C)N(Cc1ccccc1)C(=O)C(C)(C)C,inactive,
CCCN1CCC[C@@H]2Cc3[nH]ncc3C[C@H]21,inactive,
